PPARg SRC2 recr = agonists of PPARg-SRC-2 recruitment, primary screen, biochemical, HTS; 200,000 compounds, 0.34% hits; AID 1032, 2008; PPARgamma LBD-SRC-2 recruitment; activation, % at 8 µM; in the data active means activation above about 22%
Target sequence (P37231 whole entry, looked up, the tested form may be a part): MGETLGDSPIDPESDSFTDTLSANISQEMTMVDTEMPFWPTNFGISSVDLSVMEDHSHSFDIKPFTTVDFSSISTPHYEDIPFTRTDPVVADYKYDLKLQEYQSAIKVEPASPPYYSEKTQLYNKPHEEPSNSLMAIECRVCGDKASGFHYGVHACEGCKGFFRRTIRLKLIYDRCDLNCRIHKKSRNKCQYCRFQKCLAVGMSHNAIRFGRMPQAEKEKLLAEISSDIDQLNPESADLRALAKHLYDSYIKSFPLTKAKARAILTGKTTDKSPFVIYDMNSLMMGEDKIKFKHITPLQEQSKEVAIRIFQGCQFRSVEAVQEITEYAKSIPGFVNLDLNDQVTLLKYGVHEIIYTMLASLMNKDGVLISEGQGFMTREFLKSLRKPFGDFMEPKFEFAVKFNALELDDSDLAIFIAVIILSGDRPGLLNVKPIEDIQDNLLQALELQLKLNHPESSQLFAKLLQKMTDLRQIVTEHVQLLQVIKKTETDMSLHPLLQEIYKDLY
SRC3 TRFRET art = TR-FRET detection interference compounds, artefact control for PPARgamma SRC-3 recruitment agonists, biochemical, TR-FRET ratio; AID 1048, 2008; TR-FRET ratio at 8 µM; 99,000 compounds, 0.39% hits; TR-FRET artefact counter-screen, PPARgamma/SRC-3 format; stronger effect = higher value
PPARg SRC-1 ag = PPARgamma agonists recruiting SRC-1 coactivator, primary screen, biochemical; Peroxisome proliferator-activated receptor gamma (Homo sapiens), P37231; PPARgamma-SRC-1 coactivator recruitment biochemical assay; activation, % at 8 µM; 200,000 compounds, 0.41% hits; in the data active means activation above about 19%
SRC1 TRFRET art = TR-FRET detection interference compounds, primary screen, artefact control for PPARgamma SRC-1 recruitment agonists, biochemical, TR-FRET emission ratio. TR-FRET detection artefact counter-screen; stronger effect = higher value. TR-FRET ratio at 8 µM. 99,000 compounds, 0.34% hits; in the data active means TR-FRET ratio above about 2300
PPARg SRC3 recr = PPARgamma agonists recruiting SRC-3 coactivator, primary screen, biochemical; Peroxisome proliferator-activated receptor gamma (Homo sapiens), P37231; biochemical PPARgamma/SRC-3 coactivator recruitment assay; activation, % at 8 µM; 200,000 compounds, 0.26% hits; AID 731, 2007; in the data active means activation above about 23%
SRC2 TRFRET art = TR-FRET signal artefacts, primary screen, artefact control for PPARgamma SRC-2 agonist project, biochemical | TR-FRET artefact counter-screen; stronger effect = higher value | TR-FRET ratio at 8 µM | 200,000 compounds, 0.4% hits | AID 1049, 2008
PPARg SRC2 ag = agonists of PPARgamma SRC-2 coactivator recruitment, confirmation, biochemical, HTS | biochemical SRC-2 recruitment by PPARgamma | 790 compounds, 52% hits | shares compounds with PPARg SRC3 recr | activation, % at 8 µM | AID 1297, 2008; in the data active means activation above about 22%
PPARg SRC1 conf = PPARgamma agonists recruiting SRC-1 coactivator, confirmation, biochemical; shares compounds with PPARg SRC3 recr; PPARgamma–SRC-1 coactivator recruitment biochemical assay; activation, % at 8 µM; 790 compounds, 43% hits; AID 1300, 2008; in the data active means activation above about 20%
PPARg SRC3 ag = PPARgamma-driven SRC-3 coactivator recruitment agonists, confirmation, biochemical. shares compounds with PPARg SRC3 recr. biochemical PPARgamma-SRC-3 coactivator recruitment, agonist mode. activation, % at 8 µM. 790 compounds, 29% hits. AID 1301, 2008; in the data active means activation above about 24%
A number is an active result. Sampled rows, rich in hits. Any-hit rate of the full collection: about 0.84%. Unless noted, no stated cut-off is given here; in the data, active means TR-FRET ratio above about 2000; inactive means the rest.

What do the screens show for `Cc1cc(NC(=O)COC(=O)c2ccco2)no1`?
PPARg SRC2 recr: inactive; SRC3 TRFRET art: inactive; PPARg SRC-1 ag: inactive; SRC1 TRFRET art: inactive; PPARg SRC3 recr: inactive; SRC2 TRFRET art: inactive

What do the screens show for `O=C(N/N=C/c1ccc(N2CCOCC2)o1)c1cccc(C(F)(F)F)c1`?
PPARg SRC2 recr: 23.6; PPARg SRC-1 ag: inactive; PPARg SRC3 recr: inactive; SRC2 TRFRET art: inactive; PPARg SRC2 ag: inactive; PPARg SRC1 conf: inactive; PPARg SRC3 ag: inactive

Results for CCN(CC)S(=O)(=O)c1ccc2oc(SCC3CN=C(c4ccc(OC)cc4)S3)nc2c1 (stereo unspecified) ?
PPARg SRC2 recr: inactive; PPARg SRC-1 ag: inactive; PPARg SRC3 recr: inactive; SRC2 TRFRET art: inactive

Results for O=C(COC(=O)CNC(=O)c1ccccc1)Nc1ccc2c(c1)OCO2 ?
PPARg SRC2 recr: inactive; SRC3 TRFRET art: inactive; PPARg SRC-1 ag: inactive; SRC1 TRFRET art: inactive; PPARg SRC3 recr: inactive; SRC2 TRFRET art: inactive

How did Cc1cc2ccccc2n1CCNC(=O)c1ccc(S(=O)(=O)N2CCCCC2)cc1 do in these assays?
PPARg SRC2 recr: 26.0; PPARg SRC-1 ag: 24.4; PPARg SRC3 recr: 43.8; SRC2 TRFRET art: 3753; PPARg SRC2 ag: 93.0; PPARg SRC1 conf: 80.0; PPARg SRC3 ag: 70.0

Results for O=C(Nc1ccc2nn(-c3ccccc3)nc2c1)c1ccc2c(c1)OCO2 ?
PPARg SRC2 recr: 22; PPARg SRC-1 ag: inactive; PPARg SRC3 recr: inactive; SRC2 TRFRET art: inactive

What do the screens show for `CC(/C=C/c1ccccc1)=N\NC(=O)Cn1nc(C)cc1C`?
PPARg SRC2 recr: inactive; SRC3 TRFRET art: inactive; PPARg SRC-1 ag: inactive; SRC1 TRFRET art: inactive; PPARg SRC3 recr: inactive; SRC2 TRFRET art: inactive

What do the screens show for `COc1ccc(CN2CCN(CCCCOc3ccc(Cl)cc3)CC2)c(OC)c1OC`?
PPARg SRC2 recr: inactive; SRC3 TRFRET art: inactive; PPARg SRC-1 ag: inactive; SRC1 TRFRET art: inactive; PPARg SRC3 recr: inactive; SRC2 TRFRET art: inactive

Results for O=C(O)Cc1cc(C(=O)Nc2ccc(Br)cc2)sc1-c1ccccc1 ?
PPARg SRC2 recr: 22; SRC3 TRFRET art: 2260; PPARg SRC-1 ag: 33; SRC1 TRFRET art: 2611; PPARg SRC3 recr: inactive; SRC2 TRFRET art: 2211; PPARg SRC2 ag: inactive; PPARg SRC1 conf: inactive; PPARg SRC3 ag: inactive

Results for CCn1c(SCC(=O)OC2CCCCC2)nnc1-c1ccncc1 ?
PPARg SRC2 recr: 29.4; PPARg SRC-1 ag: inactive; PPARg SRC3 recr: inactive; SRC2 TRFRET art: 2048; PPARg SRC2 ag: inactive; PPARg SRC1 conf: inactive; PPARg SRC3 ag: inactive

What do the screens show for `Cn1c(=O)cc(SCC(=O)NCC2CCCO2)c2ccccc21` (stereo unspecified)?
PPARg SRC2 recr: 49; PPARg SRC-1 ag: 45; PPARg SRC3 recr: 78; SRC2 TRFRET art: 2686; PPARg SRC2 ag: 35; PPARg SRC1 conf: 23; PPARg SRC3 ag: inactive

Results for Cc1nc(C(=O)Nc2ccc(F)cc2)nn1-c1ccc([N+](=O)[O-])cc1 ?
PPARg SRC2 recr: inactive; PPARg SRC-1 ag: inactive; PPARg SRC3 recr: inactive; SRC2 TRFRET art: inactive

How did Fc1cccc(CSc2ncnc3c2oc2ccccc23)c1 do in these assays?
PPARg SRC2 recr: 45; PPARg SRC-1 ag: 36; PPARg SRC3 recr: 42; SRC2 TRFRET art: 2464; PPARg SRC2 ag: 39; PPARg SRC1 conf: 27; PPARg SRC3 ag: 27

What do the screens show for `CCS(=O)(=O)Nc1ccc(-c2nnc(SCC(=O)c3ccc(NC(C)=O)c(OC)c3)o2)cc1`?
PPARg SRC2 recr: inactive; PPARg SRC-1 ag: 31; PPARg SRC3 recr: 57; SRC2 TRFRET art: inactive; PPARg SRC2 ag: inactive; PPARg SRC1 conf: inactive; PPARg SRC3 ag: inactive

Results for O=c1[nH]c2ccc(Cl)cc2c(-c2ccccc2)c1SC(=S)N1CCCCC1 ?
PPARg SRC2 recr: 23; PPARg SRC-1 ag: inactive; PPARg SRC3 recr: inactive; SRC2 TRFRET art: inactive; PPARg SRC2 ag: inactive; PPARg SRC1 conf: inactive; PPARg SRC3 ag: inactive

How did COc1ccc(CNC(=O)CSc2nc(-c3ccccc3)cc(-c3cccs3)c2C#N)cc1 do in these assays?
PPARg SRC2 recr: 55; PPARg SRC-1 ag: inactive; PPARg SRC3 recr: inactive; SRC2 TRFRET art: 3077; PPARg SRC2 ag: 26; PPARg SRC1 conf: 25; PPARg SRC3 ag: inactive

What do the screens show for `CCOC(=O)c1ccc2c(c1)[nH]c(=S)n2CC`?
PPARg SRC2 recr: 28; SRC3 TRFRET art: 2330; PPARg SRC-1 ag: 23; SRC1 TRFRET art: 2451; PPARg SRC3 recr: inactive; SRC2 TRFRET art: inactive; PPARg SRC2 ag: 50; PPARg SRC1 conf: 37; PPARg SRC3 ag: 30

Results for Cc1onc(-c2ccccc2Cl)c1C(=O)Nc1nn[nH]n1 ?
PPARg SRC2 recr: inactive; SRC3 TRFRET art: inactive; PPARg SRC-1 ag: inactive; SRC1 TRFRET art: inactive; PPARg SRC3 recr: inactive; SRC2 TRFRET art: inactive

Results for CCOC(=O)Cc1nnc(NC(=O)c2cccc(OCC)c2)s1 ?
PPARg SRC2 recr: inactive; PPARg SRC-1 ag: inactive; PPARg SRC3 recr: inactive; SRC2 TRFRET art: inactive

What do the screens show for `Oc1ccc(NCc2cccc(OCc3ccccc3)c2)cc1`?
PPARg SRC2 recr: inactive; SRC3 TRFRET art: inactive; PPARg SRC-1 ag: 24; SRC1 TRFRET art: inactive; PPARg SRC3 recr: inactive; SRC2 TRFRET art: inactive; PPARg SRC2 ag: inactive; PPARg SRC1 conf: inactive; PPARg SRC3 ag: inactive

What do the screens show for `O=C1C2C(C(=O)N1c1ccccc1)N1CCCN1C2c1ccccc1` (stereo unspecified)?
PPARg SRC2 recr: inactive; SRC3 TRFRET art: inactive; PPARg SRC-1 ag: inactive; SRC1 TRFRET art: inactive; PPARg SRC3 recr: inactive; SRC2 TRFRET art: inactive

What do the screens show for `CCn1c(=O)cc(OCC(=O)NCc2cccnc2)c2ccccc21`?
PPARg SRC2 recr: inactive; PPARg SRC-1 ag: inactive; PPARg SRC3 recr: inactive; SRC2 TRFRET art: inactive

How did CCOC(=O)CS(=O)(=O)c1ccccc1 do in these assays?
PPARg SRC2 recr: inactive; PPARg SRC-1 ag: inactive; PPARg SRC3 recr: inactive; SRC2 TRFRET art: inactive

What do the screens show for `O=C(C[n+]1ccccc1)Nc1ccc(Oc2ccccc2)cc1`?
PPARg SRC2 recr: inactive; SRC3 TRFRET art: inactive; PPARg SRC-1 ag: inactive; SRC1 TRFRET art: inactive; PPARg SRC3 recr: inactive; SRC2 TRFRET art: inactive

Results for CCn1c(SC(=O)NC2CCCCC2)nnc1-c1cccs1 ?
PPARg SRC2 recr: 22; PPARg SRC-1 ag: 24; PPARg SRC3 recr: 29; SRC2 TRFRET art: inactive; PPARg SRC2 ag: inactive; PPARg SRC1 conf: inactive; PPARg SRC3 ag: inactive

How did O=[N+]([O-])c1ccc(O)c(-c2nc(-c3ccccc3)c(-c3cccs3)[nH]2)c1 do in these assays?
PPARg SRC2 recr: inactive; PPARg SRC-1 ag: inactive; PPARg SRC3 recr: inactive; SRC2 TRFRET art: inactive

What do the screens show for `C[C@@H](c1ncncc1F)[C@](O)(Cn1cncn1)c1ccc(F)cc1F`?
PPARg SRC2 recr: inactive; SRC3 TRFRET art: inactive; PPARg SRC-1 ag: inactive; SRC1 TRFRET art: inactive; PPARg SRC3 recr: inactive; SRC2 TRFRET art: inactive
